From PubChem BioAssay AID1159580 (chemical genetic matrix, 2015)
“And” between values parts separate entries of the source, which are not always exact repeats. Identical values can stand only once. Out of some 5,500 compounds screened, about 2,000 (36%) were called active. Another 18% or so got no clear call; they are omitted. No stated cut-off is given here; in the data, active means normalized growth mostly below about 0.91 (no sharp cut-off); inconclusive means no clear call, values can overlap the other calls; inactive means mostly above about 0.92. The list shows a part of the results.

Assay: chemical genetic growth profiling, strain panel (AID 1159580);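 further: tested at 20 µM; growth read once vehicle control cultures reached saturation at 30 °C; 1 = growth at the plate median or of vehicle wells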
Conditions: S. cerevisiae deletion strains, growth OD

Measured: normalized growth

CN[C@@H](C)[C@@H](O)c1ccccc1
inactive: locus YAL021C, strain ccr4, stronger effect = lower value 0.987 | locus YAL026C, strain drs2, stronger effect = lower value 0.995 | locus YAL030W, strain snc1, stronger effect = lower value 0.995 | locus YBL061C, strain skt5, stronger effect = lower value 0.992 | locus YBR009C, strain hhf1, stronger effect = lower value 1.02 | locus YBR021W, strain FUR4, stronger effect = lower value 1.01 | locus YBR023C, strain chs3, stronger effect = lower value 0.981 | locus YBR171W, strain sec66, stronger effect = lower value 0.993 | locus YBR229C, strain ROT2, stronger effect = lower value 0.949 | locus YBR231C, strain swc5, stronger effect = lower value 0.996 | locus YBR279W, strain paf1, stronger effect = lower value 1 | locus YCL011C, strain gbp2, stronger effect = lower value 0.971 | locus YCL016C, strain dcc1, stronger effect = lower value 0.987 | locus YCL029C, strain bik1, stronger effect = lower value 0.976 | locus YCL069W, strain vba3, stronger effect = lower value 0.995 | locus YCR088W, strain abp1, stronger effect = lower value 0.995 | locus YDL005C, strain med2, stronger effect = lower value 0.994 | locus YDL035C, strain GPR1, stronger effect = lower value 0.949 | locus YDL040C, strain nat1, stronger effect = lower value 1 | locus YDL074C, strain BRE1, stronger effect = lower value 1.01 | locus YDL101C, strain DUN1, stronger effect = lower value 1 | locus YDL185W, strain tfp1, stronger effect = lower value 0.961 | locus YDL192W, strain arf1, stronger effect = lower value 0.989 | locus YDR001C, strain nth1, stronger effect = lower value 0.996 | locus YDR069C, strain doa4, stronger effect = lower value 0.993 | locus YDR101C, strain arx1, stronger effect = lower value 0.998 | locus YDR137W, strain rgp1, stronger effect = lower value 0.982 | locus YDR159W, strain sac3, stronger effect = lower value 0.943 | locus YDR162C, strain NBP2, stronger effect = lower value 0.929 | locus YDR195W, strain ref2 0.977 | locus YDR297W, strain sur2, stronger effect = lower value 1 | locus YDR318W, strain mcm21, stronger effect = lower value 0.986 | locus YDR334W, strain swr1, stronger effect = lower value 1.01 | locus YDR335W, strain msn5, stronger effect = lower value 1 | locus YDR388W, stronger effect = lower value 0.992 | locus YDR392W, strain spt3, stronger effect = lower value 0.911 | locus YDR502C, strain sam2, stronger effect = lower value 1.01 | locus YEL003W, strain gim4, stronger effect = lower value 0.996 | locus YEL037C, strain rad23, stronger effect = lower value 0.985 | locus YEL061C, strain CIN8 (second series), stronger effect = lower value 0.989 | locus YEL061C, strain CIN8, stronger effect = lower value 0.989 | locus YER015W, strain faa2, stronger effect = lower value 1 | locus YER016W, strain bim1, stronger effect = lower value 0.984 | locus YER110C, stronger effect = lower value 0.987 | locus YER111C, strain swi4, stronger effect = lower value 0.996 | locus YER155C, strain BEM2 (second series), stronger effect = lower value 0.997 | locus YER155C, strain BEM2, stronger effect = lower value 0.999 | locus YER167W, strain BCK2, stronger effect = lower value 0.982 | locus YFR010W, strain ubp6, stronger effect = lower value 0.992 | locus YGL078C, strain dbp3, stronger effect = lower value 0.996 | locus YGL086W, strain mad1, stronger effect = lower value 0.996 | locus YGL167C, strain pmr1, stronger effect = lower value 1 | locus YGL173C, strain kem1, stronger effect = lower value 0.988 | locus YGL227W, strain vid30, stronger effect = lower value 0.982 | locus YGL240W, strain doc1, stronger effect = lower value 1 | locus YGL248W, strain PDE1, stronger effect = lower value 1.01 | locus YGL253W, strain hxk2, stronger effect = lower value 0.985 | locus YGR135W, strain pre9, stronger effect = lower value 0.989 | locus YGR252W, strain gcn5, stronger effect = lower value 1.01 | locus YHR013C, strain ard1, stronger effect = lower value 0.961 | locus YHR027C, strain rpn1, stronger effect = lower value 1 | locus YHR030C, strain SLT2, stronger effect = lower value 0.977 and 1.04 | locus YHR079C, strain IRE1 (second series), stronger effect = lower value 0.993 | locus YHR079C, strain IRE1, stronger effect = lower value 1.02 | locus YHR094C, strain hxt1, stronger effect = lower value 0.985 | locus YHR129C, strain ARP1, stronger effect = lower value 0.994 | locus YHR142W, strain chs7, stronger effect = lower value 0.976 | locus YHR200W, strain rpn10, stronger effect = lower value 0.984 | locus YIL066C, strain RNR3, stronger effect = lower value 0.926 | locus YIL073C, strain SPO22, stronger effect = lower value 0.973 | locus YIL125W, strain kgd1, stronger effect = lower value 0.987 | locus YIR030C, strain dcg1, stronger effect = lower value 0.996 | locus YJL092W, strain hpr5, stronger effect = lower value 0.999 | locus YJL095W, strain BCK1 (second series), stronger effect = lower value 0.994 | locus YJL095W, strain BCK1, stronger effect = lower value 1.06 and 1.01 | locus YJL115W, strain asf1, stronger effect = lower value 0.999 | locus YJL129C, strain trk1, stronger effect = lower value 1.01 | locus YJL134W, strain LCB3, stronger effect = lower value 0.98 | locus YJL154C, strain vps35, stronger effect = lower value 0.996 | locus YJL164C, strain tpk1, stronger effect = lower value 1 | locus YJL166W, strain qcr8, stronger effect = lower value 1.01 | locus YJL168C, strain set2, stronger effect = lower value 0.995 | locus YJL187C, strain SWE1 (second series), stronger effect = lower value 1.03 | locus YJR043C, strain POL32, stronger effect = lower value 0.938 | locus YJR066W, strain TOR1, stronger effect = lower value 0.982 | locus YKL009W, strain mrt4, stronger effect = lower value 0.998
